Many of the other results were omitted from the sample, so hits are more common in it than they were.
NS1 inh: influenza NS1 inhibition. actives 0.4% (n = 270,000). Potency, µM (titrated, usually from 46.1 µM), for the others: at the top dose activity, positive = more growth. AID 2326; calls by dose curve; further: potency means the concentration at half of the fitted maximal effect; actives are rising curves; nearly all actives have a fitted effect of over 50% in size
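OD600 was taken as the measure of yeast growth restored by compound in an NS1-expressing S. cerevisiae strain. Cells had been washed out of glucose medium and diluted 1:100 into galactose -URA medium, pH 6.0.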
AmpC inh detg: AmpC beta-lactamase inhibition with detergent present. P00811. AmpC hydrolysis of nitrocefin, absorbance 480 nm, 0.01% Triton. Potency, µM (highest dose often 114 µM), without a hit: at the highest dose activity change, negative = inhibition, actives largely listed as inhibitors. actives 0.041% (n = 370,000). AID 485294;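 further: potency means the concentration at half of the fitted maximal effect; 0% = no-compound wells and -100% = no-enzyme wells; nearly all actives have a fitted effect of over 25% in size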
Target sequence (P00811 whole entry, looked up): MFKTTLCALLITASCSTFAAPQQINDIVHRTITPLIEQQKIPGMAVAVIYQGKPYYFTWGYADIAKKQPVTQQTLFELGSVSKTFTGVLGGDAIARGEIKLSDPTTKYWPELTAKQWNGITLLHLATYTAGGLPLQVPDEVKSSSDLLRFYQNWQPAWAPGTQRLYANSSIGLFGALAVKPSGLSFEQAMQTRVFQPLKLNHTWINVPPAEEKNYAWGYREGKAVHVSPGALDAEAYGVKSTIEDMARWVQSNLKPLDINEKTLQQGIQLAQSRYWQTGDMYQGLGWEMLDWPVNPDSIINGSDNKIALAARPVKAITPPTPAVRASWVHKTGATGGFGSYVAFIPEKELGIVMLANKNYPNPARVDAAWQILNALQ
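AmpC (5.3 nM in the dispensed reagent) in 20 mM phosphate pH 7.0 with 0.01% (detergent screen) or 0.0001% Triton X-100 was preincubated with compounds for 15 min at room temperature. Nitrocefin was then added from an 800 uM solution, and hydrolysis was followed at 480 nm.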
Shiga toxin inh: Shiga toxin inhibition; Vero cells, Shiga toxin protein synthesis inhibition reporter; AID 2315; actives 9.2% (n = 290,000); inhibition, % at 38.7 µM; in the data active means inhibition mostly above about 28%, no sharp cut-off; inactive means mostly below about 43%; further: 0% is about no effect
AmpC no deterg: blocks E. coli AmpC beta-lactamase in detergent-free assay. Potency, µM (series often up to 57.1 µM), for inactives: top-dose activity change, negative = inhibition, hits mostly inhibitors. actives 0.52% (n = 330,000). AID 485341. AmpC nitrocefin hydrolysis, absorbance 480 nm, 0.0001% Triton;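 further: potency means the concentration at half of the fitted maximal effect; plate controls were no compound for no effect and no enzyme for full effect; nearly all actives have a fitted effect of over 20% in size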
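20 mM phosphate pH 7.0 + 0.01% (detergent screen) or 0.0001% Triton X-100; 5.3 nM AmpC reagent; cpd preinc 15 min RT; nitrocefin (800 uM stock) to start; A480 q20 s × 4 min; Activity was normalised to no-enzyme and no-compound control wells.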
Cycloheximide cs: affects cycloheximide protein synthesis inhibition readout, counter-screen. AID 2314. max response, %. actives 12% (n = 300,000). cell reporter, cycloheximide protein synthesis inhibition counterscreen; in the data active means max response mostly above about 13%, no sharp cut-off; inactive means mostly below about 14%; further: read at 38.3 µM for the half of the compounds with a filed dose; 0% is about no effect
* hit, by the source's call; i = inactive; u = inconclusive; x = not tested or not shown; + = active, no number; [ ] = remark or other dose. Unless noted, the call rests on the fitted dose curve; in most records, active means well fitted curve in the direction sought with a large enough effect; inconclusive means small, poorly fitted or top-dose-only effect, or another doubt; inactive means no such curve, though single readings can be large; an effect the other way counts as inactive or inconclusive.

SMILES	NS1 inh	AmpC inh detg	Shiga toxin inh	AmpC no deterg	Cycloheximide cs
CN(C)c1ccc(C(=S)N2CCCCC2)cc1	0.7%	3.1%	37.0*	-14.9%	22.6*
O=C(CCCCCCCC(=O)c1ccccc1)c1ccccc1	-4.2%	u	-4.9	-14.1%	6.5
COc1ccc(S(=O)(=O)N2Cc3ccccc3CC2C(=O)Nc2cc(Cl)ccc2Cl)cc1 (stereo not given)	x	0.2%	x	x	x
O=C(O)c1cccc(NC(=O)c2ccc(Cl)c(S(=O)(=O)N3CCCCCC3)c2)c1	x	-6.9%	100.6*	-27.9%	50.3*
O=C(O)C1CC=CCC1C(=O)Nc1ccc(N2CCN(Cc3ccccc3)CC2)cc1 (stereo not given)	u	u	-1.3	-15.5%	-2.0
COc1ccc(/C=C/C(=O)c2cc3cccc(OC)c3oc2=O)cc1	25.7%	-8.2%	20.8	-27.9%	20.4
Cc1cc(C)c(C)c(OCC(=O)O/N=C(\N)c2ccncc2)c1	-8.3%	-7.8%	-4.0	78.0%	-2.0
COc1ccc2cc(C(=O)/C=C/c3cc(OC)c(O)c(OC)c3)ccc2c1	15.9%	10.0%	39.0	13.5%	15.8
CCOc1ccc(-c2nc(-c3ccc(OC)c(OC)c3)no2)cc1OCC	0.5%	-3.1%	-6.9	-27.5%	-3.0
COc1cc(OC)c(Nc2nc3ccccc3nc2-n2nc(C)cc2C)cc1Cl	x	-1.1%	x	x	x
O=C1CCNc2cc3ccccc3cc21	u	10.8%	32.1	7.3%	24.9*
N#CC1=C(c2ccccc2)/C(=C/c2ccccc2)OC1=O	-3.5%	0.7%	-5.4	-22.0%	-4.9
CC(=O)Nc1ccc(NC(=O)c2cccc(-c3cc4ccccc4oc3=O)c2)cc1	x	-6.2%	48.8	-24.3%	31.2*
Oc1c(C=Nc2cccc3cccnc23)sc2ccccc12	-69.2%	2.2%	81.5	-33.0%	31.1
CCC(C(=O)Nc1ccc(S(=O)(=O)Nc2ncccn2)cc1)c1ccccc1 (stereo not given)	13.5%	u	9.5	-19.2%	-1.8
Cc1cccc(N2C(=O)NC(=O)/C(=C\C=C\c3ccco3)C2=O)c1	-1.2%	0.7%	41.9	-50.8%	20.2*
Cc1cc(-c2nnc(SCC(=O)Nc3nc(-c4ccccc4)cs3)o2)no1	u	u	19.8	-50.8%	-2.9
O=C(CSc1nc(=O)n(Cc2ccccn2)c2c1CCC2)Nc1ccccc1	x	-1.2%	4.3	x	-1.4
c1cncc(-c2nc3cc(Cc4ccc5oc(-c6cccnc6)nc5c4)ccc3o2)c1	-3.9%	-7.8%	17.1	-22.2%	13.8
Cc1sc(NC(=O)CSC2=NCCS2)nc1-c1ccccc1	18.7%	u	-11.2	-28.2%	-2.9
N/C(=N\C(=S)Nc1ccccc1)c1ccccc1	-1.3%	3.1%	99.5*	-24.8%	40.0*
COc1cc(OC)c(NS(=O)(=O)c2c(C(=O)N3CCC(C)CC3)c(C)n(C)c2C)cc1Cl	x	-7.0%	x	x	x
c1ccc(CCCNCC2COc3ccccc3O2)cc1 (stereo not given)	x	7.4%	-3.7	-16.7%	4.5
O=C(/C=C/c1ccco1)Nc1ccc(CN2CCOCC2)cc1	1.2%	-3.1%	45.9*	-17.7%	40.8*
COc1cccc(C2=NC(C)(C)NC(c3ccccc3O)C2)c1 (stereo not given)	-8.9%	-13.8%	56.0*	u	33.9*
SMILES	NS1 inh	AmpC inh detg	Shiga toxin inh	AmpC no deterg	Cycloheximide cs
O=[As](O)(O)c1ccc(NCc2ccccc2)cc1	1.4%	x	x	x	x
CCOC(=O)[C@H]1[C@H]2COc3ccc(OC)cc3[C@@H]2N2C(=O)CN(C)C(=O)[C@@]12C	x	5.7%	x	-8.6%	x
CCOC(=O)c1cc2nc(Nc3ccc(OC)cc3)sc2s1	-6.5%	u	57.8*	11.3%	14.0*
C/C(=C\c1ccccc1)C(=O)Nc1cc(C)on1	-80.5%	1.2%	98.4*	-23.1%	40.1*
O=C(Nc1cccc(O)c1)c1cccc(NC(=O)c2cccs2)c1	6.1%	u	56.6	-30.4%	15.4
COc1cccc(/C=N/NC(=O)c2ccoc2C)c1	-9.1%	-8.3%	57.2*	-21.0%	42.3*
COc1ccccc1-c1ccc(=O)n(CC(=O)NC2CCc3ccccc32)n1 (stereo not given)	-54.2%	-1.9%	-13.5	161.3%	-2.3
Cc1ccccc1-c1nc2sc3c(c2c(=O)o1)CCC3	-12.2%	u	3.1	-11.2%	-1.8
CCOC(=O)/C(N=Nc1ccc2c(c1)OCO2)=C(\C)O	x	8.4%	91.7*	-12.2%	50.8*
COc1ccc(/C=C/C(=O)c2ccc(NC(=O)c3cccs3)cc2)cc1OC	24.4%	-0.2%	70.3*	u	22.4*
O=C(COc1ccccc1)NNC(=O)c1cc2ccccc2o1	3.8%	-2.1%	1.7	-8.2%	-2.0
c1cnc2c(OCc3cn4cccnc4n3)cccc2c1	15.6%	0.1%	77.4	2.1%	27.9*
COc1ccc2nc(NC(=O)c3ccc(NC(=O)C4CCCO4)cc3)sc2c1 (stereo not given)	0.6%	-2.5%	16.5	-20.3%	18.6*
COC(=O)c1ccc2c(=O)[nH]c(CSc3nc(C)cs3)nc2c1	x	-0.4%	67.3*	-28.0%	27.6*
Cn1nccc1C(=O)Nc1sc2c(c1C(N)=O)CCCC2	-8.9%	0.9%	57.7*	-19.2%	31.3*
CCc1nc(Nc2ccc(F)c(Cl)c2)c2c3c(sc2n1)CCCC3	x	13.3%	x	x	x
O=C(CNCC1CCCO1)Nc1ccc(N2CCCCCC2)cc1 (stereo not given)	-4.2%	-6.0%	42.9*	27.6%	22.6*
CCOC(=O)c1ccc(NC(=O)/C=C/c2cccs2)cc1	-41.5%	0.3%	109.0*	-32.4%	46.3*
C(=N\Nc1nc2ccccc2s1)/c1ccccn1	-83.3%	3.0%	-25.5	33.6%	-5.3
Cc1ccc2nc(SC(C)C(=O)N3CCOCC3)[nH]c2c1 (stereo not given)	x	-7.8%	79.3*	-15.7%	43.9*
Cc1ccc2c(c1)C(=O)CCN2	0.4%	-3.7%	3.1	-15.6%	-1.9
CC(C)C(NC(=O)C1CCCCC1)C(=O)Nc1ccc2c(c1)OCCO2 (stereo not given)	u	7.2%	+	-1.6%	63.2*
Cc1ccc2oc(-c3ccc(C)c(NC(=O)/C=C/c4ccco4)c3)nc2c1	x	-1.4%	x	x	x
CCc1nc(Nc2ccccc2)c2oc3ccccc3c2n1	-61.1%	0.8%	3.8	-26.2%	16.7
CCOC(=O)N1CCN(C(=O)CSc2ccc(-c3ccccc3OC)nn2)CC1	x	u	-2.8	17.6%	9.4
SMILES	NS1 inh	AmpC inh detg	Shiga toxin inh	AmpC no deterg	Cycloheximide cs
CCCc1cc(=O)[nH]c(SCc2cc(=O)oc3cc(C)c(C(C)C)cc23)n1	10.8%	-14.2%	23.9	-21.8%	-3.4
Cc1nnc(Nc2ccc3c(c2)OCO3)c2ccccc12	6.4%	-18.1%	114.2*	-24.1%	19.9
CC(=O)Nc1ccc(-c2csc(NC(C)c3ccccc3)n2)cc1 (stereo not given)	8.9%	-7.9%	4.0	-42.6%	6.8
COCCN(C(=O)Cc1cccs1)C(C(=O)NCc1ccc(OC)cc1)c1ccc(C)cc1 (stereo not given)	-18.9%	5.9%	-1.5	0.316µM*	-0.7
Cc1ccccc1Nc1nc(N)nc(CSc2nnc(-c3ccccc3)n2C)n1	0.8%	1.7%	30.9	1.5%	18.1*
O=C(OCc1csc(-c2ccccc2)n1)c1ccccc1O	x	-2.1%	109.7*	-25.8%	61.3*
Cc1ccc(S(=O)(=O)N/N=C\c2ccc3c(c2)OCO3)cc1C	-24.3%	4.0%	-14.8	u	5.2
